PfM18AAP inh-1: PfM18AAP inhibitors, malaria aminopeptidase, primary screen, biochemical, QFRET, recombinant enzyme; H-Glu-NHMec fluorogenic cleavage; inhibition, % at 7.35 µM; 290,000 compounds, 1.2% hits; AID 1822, 2009;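 active = inhibition above the campaign mean inhibition over all tested compounds plus 3 SD, cut at about 28% in these data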
ALR inh: inhibitors of human ALR sulfhydryl oxidase, primary screen, biochemical, H2O2 detection, HRP-luminol luminescence, single point | purified ALR, DTT oxidation | inhibition, % (test concentration not listed) | 290,000 compounds, 3.8% hits | AID 485317, 2010;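 active = mean replicate inhibition above about 79%, with every replicate also reaching it, limit read from the data; inconclusive = only one of the two criteria met; inactive = mean below limit and not every replicate reaching it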
IDE act: human IDE activators in live cells, primary screen, fluorescence polarization, HEK cells, FAbeta-B substrate; Insulin-degrading enzyme (Homo sapiens), P14735; FAbeta-B cleavage; 0% vehicle, 100% cell-free pure enzyme wells; activation, % at 5.96 µM; 340,000 compounds, 0.073% hits;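 active = activation above the mean of all tested compounds plus 3 SD, set per screening campaign, cut at about 17% in these data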
IDE cell inh: human IDE inhibitors in live cells, primary screen, fluorescence polarization, HEK cells, FAbetaB substrate. FAbetaB cleavage. inhibition, % at 5.59 µM. 320,000 compounds, 0.41% hits. AID 434962, 2010;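 active = percent inhibition above the average of all tested compounds plus 3 SD, set per screening campaign, cut at about 16% in these data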;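 note: IDE supplied by intact live HEK cells; FP after avidin binding of uncleaved biotin substrate so inhibition keeps polarization high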
CaV13 ICDI inh: Disruptors of the CACNA1D IQ motif to Ca2+-dependent inactivation inhibitor domain association, primary screening, Förster resonance energy transfer in intact living …; HEK cells, CFP/YFP FRET ICDI-IQ, plate reader, 10 min; percent FRET-ratio fall versus neutral wells; inhibition, % at 12.3 µM; 340,000 compounds, 0.098% hits;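 active = mean replicate inhibition of at least 30% and at least 1% of replicates passing that level; inconclusive = only one of the two criteria is met; inactive = neither criterion is met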
PolyA inhibitor: polyadenylation inhibitors in yeast reporter cells, primary screen, luminescence, S. cerevisiae. S. cerevisiae SKY197-pL101 polyadenylation reporter, beta-gal luminescence; efflux-impaired pdr1/pdr3 knockout yeast; score 100 = 6 SD above DMSO. activity score, % at 12 µM. 300,000 compounds, 0.02% hits. AID 1875, 2009;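 active = lowest replicate activity score at least 50, where 100 means six control SD above control mean; inconclusive = lowest score under 50 but half or more replicates reach 50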;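 note: yeast exposed to compound for 9 h at 30 °C; higher score means more reporter readthrough which indicates perturbed polyadenylation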
PfM18AAP inh-2: PfM18AAP inhibitors, malaria aminopeptidase, confirmation, biochemical, QFRET, recombinant enzyme, triplicate | inhibition, % at 7.35 µM | AID 2170, 2009 | H-Glu-NHMec fluorogenic cleavage | shares compounds with PfM18AAP inh-1 | 2,400 compounds, 28% hits;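 active = mean inhibition over replicate wells above the hit cutoff set for the earlier primary screen, cut at about 29% in these data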
CTSL1 confirm: cathepsin L1 inhibitors, retest, confirmation, counter-screen for PFM18AAP inhibitor project, biochemical, QFRET, triplicate; shares compounds with PfM18AAP inh-1; inhibition, % at 5.96 µM; purified cathepsin L1, Z-Leu-Arg-MCA fluorescence; 2,400 tested, under 10 active;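 active = average inhibition across replicates above the hit cutoff set in the earlier primary screen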
Of the large screens only hits and unclear results are named; the others gave an inactive call (follow-up assays come after a bar, where shown); ! = a repeat was not active. This is a sample that favours compounds with a hit; in the whole collection about 4.1% have one here.

CCN(CC)CCN1C(=O)C(=O)/C(=C(/O)c2ccc(S(=O)(=O)N3CCOCC3)cc2)C1c1ccccc1 (stereo not drawn)	none
COc1ccc(OS(=O)(=O)c2c(C)noc2C)cc1	none
COC(=O)c1ccc(C(=O)OC)c(NC(=O)CN2CCN(c3ccc(OC)cc3)CC2)c1	none (no result: CaV13 ICDI inh)
O=C(N/N=C/c1coc2ccccc2c1=O)c1ccccc1Br	PfM18AAP inh-1 35.7 | PfM18AAP inh-2 inactive | CTSL1 confirm inactive
CN1CCc2c(sc3c2c(=O)n(-c2ccccc2)c2n[nH]c(=S)n32)C1	PfM18AAP inh-1 38 | PfM18AAP inh-2 inactive | CTSL1 confirm inactive
CN(C)c1ccc(C(=S)N2CCN(c3ccc([N+](=O)[O-])cc3)CC2)cc1	PfM18AAP inh-1 47 | PfM18AAP inh-2 inactive | CTSL1 confirm inactive
Cc1ccc(C(=O)NCC(=O)NCC(=O)OCC(=O)c2ccc([N+](=O)[O-])cc2)cc1	PfM18AAP inh-1 33.1 | PfM18AAP inh-2 inactive | CTSL1 confirm inactive
COc1ccc(/C(C)=N/NC(=O)Cc2c(C)nc(C)[nH]c2=O)cc1	none
CC(C)c1ccc(CNn2cnnc2)cc1	none
COc1ccc2[nH]c(-c3ccccc3)cc2c1	none
CCOc1ccc(-n2c(Cc3cc(=O)[nH]c(=O)[nH]3)nnc2SC(C)C)cc1	none
Cn1c(=O)c2c(nc(N3CCN(c4ccc([N+](=O)[O-])cc4)CC3)n2C)n(C)c1=O	none (no result: IDE act)
Cc1ccccc1C(=O)NC1CCN(C(=O)N(c2ccccc2)c2ccccc2)CC1	ALR inh 86.0
COC(=O)C1C/C(=N\NS(=O)(=O)c2ccc(C)cc2)c2ccsc2C1 (stereo not drawn)	none (no result: ALR inh)
COc1ccccc1N1C(=O)C=C(Sc2nc(C)cc(C)n2)C1=O	PfM18AAP inh-1 35 (no result: IDE act) | PfM18AAP inh-2 inactive | CTSL1 confirm inactive
COCCSc1ccccc1C(=O)NCCCn1ccnc1	PfM18AAP inh-1 36 | PfM18AAP inh-2 inactive | CTSL1 confirm inactive
CCc1ccc(N=C2NC(=O)/C(=C/c3ccc(OCC(=O)O)cc3)S2)cc1	ALR inh 98
Cc1nc2cc(C(=O)O)ccc2n1C1CCCCC1	none
Cc1cccc2sc(NNC(=O)c3ccc4c(c3)OCCO4)nc12	PfM18AAP inh-1 34 (no result: ALR inh) | PfM18AAP inh-2 inactive | CTSL1 confirm inactive
O=C(COC(=O)[C@@H]1CCCN1S(=O)(=O)c1ccccc1F)Nc1ccc(OC(F)F)cc1	none
Cc1occc1-c1nnc(SC(C)C(=O)Nc2ccccc2F)o1 (stereo not drawn)	none (no result: PfM18AAP inh-1, ALR inh, IDE cell inh, PolyA inhibitor)
CCn1c(N)c(C(=O)NC)sc1=S	PfM18AAP inh-1 50, ALR inh 99 | PfM18AAP inh-2 37 | CTSL1 confirm inactive
Cc1ncc(CO)c(/C=N/NC(=O)c2cc(O)c(O)c(O)c2)c1O	PfM18AAP inh-1 58 (no result: ALR inh, IDE act, IDE cell inh, CaV13 ICDI inh) | PfM18AAP inh-2 36 | CTSL1 confirm inactive
Cc1ccc(-c2nc3cc(N)ccc3o2)cc1	none
CC(C)(C)N=Cc1c(O)ccc2oc3c(c12)CCCC3	PfM18AAP inh-1 33 | PfM18AAP inh-2 inactive | CTSL1 confirm inactive
NC(=O)C1CCN(C(=O)C(=O)c2cn(CC(=O)N3CCCC3)c3ccccc23)CC1	PfM18AAP inh-1 43 | PfM18AAP inh-2 inactive | CTSL1 confirm inactive
COc1ccc(OC)c(CNC(=O)C2CCN(S(C)(=O)=O)CC2)c1	none
O=C(C(=O)N1CCN(c2ccccc2)CC1)c1ccco1	none (no result: PfM18AAP inh-1, ALR inh, IDE act, IDE cell inh, PolyA inhibitor)
O=C(CCCOc1ccccc1)N1CCCCC1	none (no result: ALR inh)
O=C1NC(=O)C([N+](=O)[O-])=C(O)C1=O	none (no result: PfM18AAP inh-1, ALR inh, IDE act, IDE cell inh, PolyA inhibitor)
COc1ccc(-n2c(O)c(/C=N/n3cnnc3)c3ccccc3c2=O)cc1	PfM18AAP inh-1 67 | PfM18AAP inh-2 74 | CTSL1 confirm inactive
Cc1ccc(N=C(NO)c2nonc2N)c(C)c1	PfM18AAP inh-1 34 | PfM18AAP inh-2 inactive | CTSL1 confirm inactive
CCOC(=O)c1csc(NC(=O)CC2CCCC2)n1	none
Cc1ccc(S(=O)(=O)Nc2ccc(O)c(Sc3ncn[nH]3)c2)cc1	PfM18AAP inh-1 56, ALR inh 99 | PfM18AAP inh-2 inactive | CTSL1 confirm inactive
CC(=O)c1cc(-c2ccccc2)n(CC(=O)Nc2ccc(C)c(C)c2)c1C	none
Cc1ccc(/C=c2\sc3n(c2=O)CN(c2cccc(Br)c2)CN=3)o1	PfM18AAP inh-1 37 | PfM18AAP inh-2 inactive | CTSL1 confirm inactive
COc1ccc(N2CCN(C3CCCN(C(=O)CCN4CCCCO4)C3)CC2)cc1 (stereo not drawn)	none (no result: ALR inh, IDE cell inh)
O=C(N[C@H](C(=O)N1CCC[C@H]1C(=O)NCc1ccccc1)C1CCCCC1)c1ccc(Cl)cc1Cl	none (no result: PfM18AAP inh-1, ALR inh, IDE act, IDE cell inh, PolyA inhibitor)
CCCCCCn1c(SCC(=O)OC)nc2c1c(=O)[nH]c(=O)n2C	PfM18AAP inh-1 48 (no result: ALR inh) | PfM18AAP inh-2 inactive | CTSL1 confirm inactive
CCc1nc(C)cn1S(=O)(=O)c1ccc(Br)cc1	none (no result: IDE cell inh)
O=C(CCC(=O)N1CCN(c2ccc(O)cc2)CC1)c1ccc(Br)cc1	PfM18AAP inh-1 42 (no result: IDE act, CaV13 ICDI inh) | PfM18AAP inh-2 inactive | CTSL1 confirm inactive
COc1ccc(-c2nc(N/N=C(\C)c3ccc(O)cc3)c3ccccc3n2)cc1	PfM18AAP inh-1 63 | PfM18AAP inh-2 inactive | CTSL1 confirm inactive
C#CCOCCOCCOCCNc1nc(N2CCN(C(=O)Cn3cc(CC(C)O)nn3)CC2)nc(N2CCN(C(=O)[C@H](CCCCN)n3cc(CCCC)nn3)CC2)n1 (stereo partly drawn)	none (no result: PfM18AAP inh-1, ALR inh, IDE cell inh, PolyA inhibitor)
COc1cc(NS(=O)(=O)c2ccc(NC(=O)c3cccnc3)cc2)ncn1	none (no result: CaV13 ICDI inh)
Cc1cc(O)cc(O)c1C(=O)Cc1ccccc1	none
Cc1ccc(S(=O)(=O)Nc2ccccc2C(=O)N2CCOCC2)cc1	none (no result: CaV13 ICDI inh)
CC(C)Cn1c(-c2ccccc2F)n[nH]c1=S	PfM18AAP inh-1 32.5 | PfM18AAP inh-2 inactive | CTSL1 confirm inactive
COc1cc(C(=O)O)ccc1O	none
Cc1ccc(/C(O)=C2/C(=O)C(=O)N(CCCn3ccnc3)C2c2ccccn2)cc1 (stereo not drawn)	none (no result: ALR inh, IDE act, IDE cell inh, CaV13 ICDI inh)
CCOc1cc(C2NC(=O)NC2=O)ccc1O (stereo not drawn)	PfM18AAP inh-1 35 | PfM18AAP inh-2 inactive | CTSL1 confirm inactive
N#C/C(=C\c1ccc(-c2cccc(C(F)(F)F)c2)o1)C(=O)Nn1cnnc1	PfM18AAP inh-1 33 | PfM18AAP inh-2 inactive | CTSL1 confirm inactive

Bioassay records deposited in PubChem by several laboratories.
